Reference: the OligoGym collection

biological target: CYP2E1; test: pooled miR-30 sensor sort-seq; sequence = guide strand; conditions: shRNA

| Sequence | sensor-assay potency score (higher = more potent) |
| --- | --- |
| TAAACAAATACATCAGCCTTAG | -0.917 |
| AAGTAGTGTAGAAAGCTGGGAA | 0.682 |
| TACAGCGTGAACACCGGCCCGA | -0.641 |
| TTGGTTGTCATACAAAACAGAG | -1.2 |
| TTAAACAAATACATCAGCCTTA | 0.593 |
| TAGTCACTGTACTTGAACTTTC | -0.787 |
| ATCATTGTAGTCAAAATGCTTG | -1.07 |
| TGTCCTTCCAGGTAGGTCCATT | -0.826 |
| TCACTGTACTTGAACTTTCCAT | -0.768 |
| TAAACTTTTCTGGATCAGGAAA | -1.37 |
| TGTCATACAAAACAGAGTCCAG | -0.481 |
| TAGAAACTTCTCATCATTGTAG | 1.11 |
| TTATTAAAAATGATTCCCCTGT | 0.074 |
| ATGTAGGGCATCTCTTGCCTAT | -1.01 |
| ATATTCTTCAATTCCAACTGGA | 0.347 |
| TTATTGTAAAGCTGGAGCCAGG | -1.09 |
| TTTTTTATGACTTTTCTGTGGC | 0.343 |
| TATTCTTCAATTCCAACTGGAA | -0.685 |

biological target: CYP4A11; test: as above; conditions: shRNA

| Sequence | sensor-assay potency score (higher = more potent) |
| --- | --- |
| TAGCTCCTGGTCCTGTTGGAGC | -1.31 |
| TAGATGGTGTCATTCTGGTGAA | -0.837 |
| AACACAAGTCGTGCAATGGGGA | -1.18 |
| TGTGCAGGTAGAGCTGAACTGC | -1.37 |
| AAAGGGTCAAACACCTCTGGGT | -0.324 |
| TTTGAGCAGCCACTGCCTGTGC | -0.428 |
| TTTCTGAATCCGTTGTAGCTCC | -0.368 |

biological target: CYP4A22; test: as above; conditions: shRNA

| Sequence | sensor-assay potency score (higher = more potent) |
| --- | --- |
| TAGAGGATCCAGGAGATCCCAC | -1.33 |
| TTGGGAATGTCTTCACCCGTTC | -0.893 |
| TGAGCTCTCTTCCAATGCCTGG | -1.4 |
| AATAAGGACAGGCACTTGGGAA | -1.26 |
| ATTTCAACACAAGTCGTGCCAT | -0.11 |
| TGTCTGACAAGATGCTCCCATT | -1.67 |
| TTTGGATTTCAACACAAGTCGT | -1.17 |
| TTTCAACACAAGTCGTGCCATG | -0.809 |
| AAACATGAACGTGTCCACCTCA | -0.12 |
| TTGGGTTGTGGTGAAGGCCATA | -1 |
| TGGTCGTGTTGGAACTCCTGGA | -0.8 |
| TTGGTCTGTGTGCTGATGGGCC | -0.327 |
| TAGCTCCTGGTCGTGTTGGAAC | -1.63 |
| TAGGATCCATGGGATTTCGGGT | -1.1 |
| TTCTGTAGTTGAGCCTTCCTCA | 0.294 |
